Results filed as inconclusive are left out. The source made the active and inactive calls. How the source made its calls: active means hit-call score of the fitted dose curve at least 0.9, where 1 is the maximum; inconclusive means response in the unintended direction; inactive means score below 0.9.
What follows are molecules tested against human Constitutive Androstane Receptor (CAR), NR1I3 (gene 9970) (UniProt Q14994) (assay: NVS_NR_hCAR_Antagonist: NovaScreen (NVS) Nuclear Receptor Binding Assay for human Constitutive Androstane Receptor Antagonism (CAR) (AID 2283344)).
Sequence of human Constitutive Androstane Receptor (CAR), NR1I3 (gene 9970) (Q14994 whole entry, looked up): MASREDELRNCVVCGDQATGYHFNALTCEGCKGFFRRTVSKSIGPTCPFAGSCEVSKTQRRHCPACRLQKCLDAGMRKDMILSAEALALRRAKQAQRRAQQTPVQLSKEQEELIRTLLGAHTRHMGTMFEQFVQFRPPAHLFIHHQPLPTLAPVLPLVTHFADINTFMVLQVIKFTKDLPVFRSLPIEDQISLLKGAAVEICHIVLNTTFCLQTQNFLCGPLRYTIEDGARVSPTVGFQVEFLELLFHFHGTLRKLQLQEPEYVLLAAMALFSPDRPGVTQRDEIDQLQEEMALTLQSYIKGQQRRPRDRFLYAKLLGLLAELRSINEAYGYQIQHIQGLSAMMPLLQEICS
Procedure: NVS_NR_hCAR_Antagonist is a biochemical, single-readout assay that uses extracted gene-proteins in a cell-free assay. Measurements were taken 1 hour after chemical dosing in a 384-well plate.NVS_NR_hCAR_Antagonist is one of one assay component(s) measured or calculated from the NVS_NR_hCAR_Antagonist assay. It is designed to make measurements of fluorescent resonance energy transfer, a form of binding reporter, as detected with fluorescent resonance energy transfer signals by Time-Resolved Fluorescence Resonance Energy Transfer (TR-FRET) technology.Data from the assay component NVS_NR_hCAR_Antagonist was analyzed into 1 assay endpoint. This assay endpoint, NVS_NR_hCAR_Antagonist, was analyzed in the positive analysis fitting direction relative to DMSO as the negative control and baseline of activity. Using a type of binding reporter, loss-of-signal activity can be used to understand changes in the binding as they relate to the gene NR1I3. Furthermore, this assay endpoint can be referred to as a primary readout, because the performed assay has only produced 1 assay endpoint. To generalize the intended target to other relatable targets, this assay endpoint is annotated to the nuclear receptor intended target family, where the subfamily is non-steroidal.
Binding assays used specific radioligands (tritiated, iodinated) with non-radioactive competitive displacement ligands in agonist or antagonist protocols (as indicated) and various reference compounds and inhibitors to titrate specific binding to receptors and transporters. Most enzyme assays (CYPs, kinases, phosphatases, proteases, HDACs) used recombinant protein and specific substrates (fluorescence mostly, some colorimetric and radioactive) and inhibitors, followed by a biochemical separation of substrate and product. All assays for the biochemical HTS were initially run in duplicate at a single concentration (10 uM for CYP450 assays and 25 uM for all others). […] Each assay was run with positive and negative controls, and concurrent controls on every plate. The follow-up (secondary) screen tested active chemical-pairs in concentration series, as well as a few additional assays not tested in the primary screen, some selected negative inactives, and several cases re-run in the concentration series for confirmatory purposes.
With CCCCCCCCCc1ccc(O)cc1 the outcome was “inactive”. For c1cc2ccc3cccc4ccc(c1)c2c34, the outcome was “inactive”. In the case of CCNc1nc(NC(C)C)nc(SC)n1, the outcome is reported as “inactive”. For O=S(=O)(O)C(F)(F)C(F)(F)C(F)(F)C(F)(F)C(F)(F)C(F)(F)F, the outcome was “inactive”. For CCC(C)(CC)c1cc(NC(=O)c2c(OC)cccc2OC)on1, the outcome was “inactive”. CCCN(CCC)N=O was tested, and the outcome was “inactive”. With Oc1ccc(C(c2ccc(O)cc2)(C(F)(F)F)C(F)(F)F)cc1 the AC50 was 2.29 nM (active). Cc1cc2c3c(c1)C(c1ccccc1)=N[C@@H](NC(=O)c1ccncc1)C(=O)N3CC2 was tested, and the outcome was “inactive”. For ClC1=C(Cl)[C@]2(Cl)[C@@H]3[C@@H](Cl)[C@H]4O[C@H]4[C@@H]3C1(Cl)C2(Cl)Cl, the outcome was “inactive”. CC1=C2C[C@H]3[C@@H](CC=C4C[C@@H](O)CC[C@@]43C)[C@@H]2CC[C@]12O[C@@H]1C[C@H](C)CN[C@H]1[C@H]2C was tested, and the outcome was “inactive”.
